Data published in PubChem BioAssay (NCI).
Compounds without any hit were thinned out: in the full panel of roughly 83,000, 20% have a hit.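 In brief: 96-well plates, 48 h treatment, single concentration, percent growth endpoint.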 A number with no mark means an inactive call. Activity calls are given as the source filed them. The calls were made as follows: active = growth percent below 10; inactive = the rest.

Assays:
Experiment in all cases: NCI-60 one-dose screen, 48 h (100 = growth as untreated, 0 = no growth, -100 = all killed)
SR leukemia = details: 10 µM
RPMI-8226 leukemia = details: 10 µM
OVCAR-8 ovarian = details: 10 µM
OVCAR-5 ovarian = details: 10 µM
OVCAR-4 ovarian = details: 10 µM
SK-OV-3 ovarian = details: 10 µM
IGROV1 ovarian = details: 10 µM
OVCAR-3 ovarian = details: 10 µM
HS 578T breast = details: 10 µM
NCI/ADR-RES ovarian = details: 10 µM
T-47D breast = details: 10 µM
BT-549 breast = details: 10 µM
MDA-MB-435 melanoma = details: 10 µM
SW-620 colon = details: 10 µM
MCF7 breast = details: 10 µM unless noted
HCT-116 colon = details: 10 µM
HCC-2998 colon = details: 10 µM
KM12 colon = details: 10 µM

Row | Structure (SMILES) | growth (SR leukemia) | growth (RPMI-8226 leukemia) | growth (OVCAR-8 ovarian) | growth (OVCAR-5 ovarian) [%] | growth (OVCAR-4 ovarian) [%] | growth (SK-OV-3 ovarian) | growth (IGROV1 ovarian) | growth (OVCAR-3 ovarian) | growth (HS 578T breast) [%] | growth (NCI/ADR-RES ovarian) | growth (T-47D breast) [%] | growth (BT-549 breast) | growth (MDA-MB-435 melanoma) | growth (SW-620 colon) [%] | growth (MCF7 breast) [%] | growth (HCT-116 colon) | growth (HCC-2998 colon) [%] | growth (KM12 colon)
1 | O=S(=O)(O)c1ccc(O)c2ccccc12 | 84.6% | 94.5% | 113% | 98.7 | 98.3 | 94.1% | 86.1% | 108% | 102 | 98% | 99.4 | 91.6% | 113% | 97.3 | 94.3 | 98.4% | 114 | 102%
2 | CCN(CC)C(=O)/C=C(/C)c1ccccc1 | 107% | 109% | 105% | 113 | 92.7 | 107% | 117% | 111% | 101 | 102% | 102 | 94.5% | 108% | 102 | 102 | 106% | 88.6 | 111%
3 | C=CC[N+](C)(C)C | 90.8% | 101% | 106% | 102 | 109 | 108% | 99.7% | 118% | 95.5 | 105% | 103 | 114% | 102% | 107 | 101 | 104% | 103 | 114%
4 | CC(=O)OCCC(C)CCC=C(C)C (centres undefined) | 108% | 95% | 102% | 102 | 107 | 111% | 112% | 121% | 104 | 107% | 98.8 | 102% | 102% | 95.4 | 101 | 100% | 102 | 102%
5 | O=C(O)CCCc1ccccc1 | 96.9% | 110% | 96.7% | 104 | 117 | 110% | 121% | 121% | 118 | 103% | 101 | 105% | 98.9% | 111 | 104 | 104% |  | 
6 | COc1cc2nn(-c3ccccc3N)nc2cc1OC | 111% | 100% | 97.1% | 99.6 | 97.7 | 102% | 89% | 112% | 92.6 | 97.9% | 93.6 | 81.3% | 96.8% | 105 | 90.7 | 103% | 95.8 | 
7 | O=[N+]([O-])c1ccc(-c2ncc(-c3ccc(Br)cc3)o2)cc1 | 124% | 78.8% | 109% | 105 | 97.3 | 112% | 100% | 129% | 129 | 104% | 94.7 | 113% | 108% | 93.5 | 87.4 | 91.4% | 88.2 | 119%
8 | CC(=Nc1ccccc1)C1=C(O)C(Cc2cccc(F)c2)NC1=O (centres undefined) | 0.385% (active) | 9.85% (active) | 1.8% (active) | 25.6 | 36.4 | 4.34% (active) | 13.8% | -36.1% (active) | 45.6 | 7.11% (active) | 72.6 | -20.2% (active) | -46.2% (active) | 26.8 | 20.9 | 7.22% (active) | 26.9 | -3.04% (active)
9 | COC(=O)/C=C\C(=O)OC | 103% | 114% | 108% | 116 | 115 | 118% | 113% | 119% | 113 | 111% | 113 | 99.7% | 115% | 105 | 103 | 108% | 103 | 
10 | CC(C)(C)c1cc(O)c(C(C)(C)C)cc1O | 92.5% | 54.1% | 93% | 97.2 | 74.6 | 125% | 110% | 99.2% | 98.8 | 100% | 95 | 81.3% | 91.9% | 97 | 83.7 | 86.6% |  | 
11 | CC1OC(Oc2c(-c3ccc(O)c(O)c3)oc3cc(O)cc(O)c3c2=O)C(O)C(O)C1O (centres undefined) | 106% | 105% | 106% | 108 | 105 | 108% | 107% | 103% | 105 | 111% | 105 | 109% | 111% | 99.8 | 101 | 105% | 110 | 102%
12 | COC(=O)c1cccnc1 | 104% | 106% | 92.2% | 90.3 | 110 | 101% | 91.9% | 106% | 99.3 | 95.9% | 118 | 85.5% | 105% | 97.4 | 96.4 | 97.8% | 104 | 112%
13 | CC1Cc2ccccc2O1 (centres undefined) | 100% | 109% | 112% | 110 | 119 | 112% | 111% | 118% | 111 | 110% | 104 | 134% | 124% | 111 | 99.6 | 112% | 86.4 | 
14 | S=C(Nc1ccccc1)N1CCCCC1 | 105% | 110% | 99.4% | 90.1 | 111 | 107% | 100% | 110% | 102 | 107% | 89.3 | 112% | 110% | 106 | 93.2 | 92.3% | 101 | 105%
15 | CCOC(=O)C1=C(Nc2ccc(Br)cc2)C(=O)N(CC)C1 | 97.7% | 99.7% | 95.7% | 91 | 93.7 | 102% | 93.1% | 110% | 97.4 | 93.3% | 107 | 86.9% | 101% | 100 | 105 | 95.9% | 101 | 
16 | Oc1ccc(N=Nc2ccc(Br)cc2)c(O)c1 | -8.8% (active) | -37.3% (active) | 24.1% | 80.7 | 33.7 | 25.7% | -15.3% (active) | -65.2% (active) | 10.4 | -55.4% (active) | 28 | 46.1% | -49% (active) | 18.8 | 15.6 | 18.1% | 33.6 | 8.35% (active)
17 | Cc1ccc(C(=O)NC2c3ccccc3Oc3ccccc32)cc1 | 26.6% | 78.9% | 48.6% | 80.6 | 64.7 | 48.3% | 50.8% | 31.6% | 46.5 | 55% | 60.5 | 62.6% | 6.21% (active) | 38.9 | 21.7 | 30.3% | 75.6 | 51.3%
18 | c1ccc2c(N3CCCCC3)ncnc2c1 | 105% | 66.9% | 94.4% | 99.9 | 96.8 | 94% | 96% | 97.3% | 116 | 91% | 130 | 90.8% | 109% | 98 | 96.6 | 88.4% | 81.1 | 103%
19 | C1CNC(C2=NCCN2)=N1 | 96.1% | 109% | 102% | 105 | 105 | 104% | 107% | 94.2% | 101 | 108% | 101 | 111% | 93.4% | 100 | 98.7 | 96.7% | 92.3 | 95.4%
